Screening data: PubChem, National Center for Advancing Translational Sciences (NCATS)
TbPYK inhibitor: T. brucei pyruvate kinase inhibition. Potency, µM (titrated, usually from 76.8 µM), actives largely listed as inhibitors. 410,000 compounds, 0.12% hits. TbPYK enzyme, Kinase-Glo Plus ATP luminescence, 45 min. Q57TT1; also: nearly all actives have a fitted effect of over 50% in size
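Assay buffer: 50 mM TEA pH 7.2, 100 mM KCl, 10 mM MgCl2, 0.05% BSA, 0.01% Tween-20. Pyruvate kinase from T. brucei plus substrate met compound, then ADP (130 uM final). Luminescence was read post 45 min RT.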
LmPK inhibitor: LmPK (Leishmania mexicana) enzyme inhibition; Potency, µM (titrated, usually from 57.5 µM), most hits filed as inhibitors; purified LmPK, Kinase-Glo ATP luminescence, 1 h; Q27686; AID 1721; 290,000 compounds, 0.37% hits
Target sequence (Q27686 whole entry, looked up): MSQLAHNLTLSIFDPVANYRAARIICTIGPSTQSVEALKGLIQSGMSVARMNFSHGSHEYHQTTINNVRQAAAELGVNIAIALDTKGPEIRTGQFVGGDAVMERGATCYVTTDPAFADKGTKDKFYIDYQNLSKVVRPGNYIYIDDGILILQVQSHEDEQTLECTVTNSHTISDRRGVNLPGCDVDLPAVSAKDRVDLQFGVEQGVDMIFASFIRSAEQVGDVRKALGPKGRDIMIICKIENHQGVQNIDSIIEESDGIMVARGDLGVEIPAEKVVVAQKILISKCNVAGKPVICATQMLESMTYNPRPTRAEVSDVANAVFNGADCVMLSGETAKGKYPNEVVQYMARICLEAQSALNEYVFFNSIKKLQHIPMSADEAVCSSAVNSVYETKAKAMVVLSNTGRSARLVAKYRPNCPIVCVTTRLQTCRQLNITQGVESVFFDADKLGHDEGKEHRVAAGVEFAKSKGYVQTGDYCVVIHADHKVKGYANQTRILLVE
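Pyruvate kinase activity monitored as ATP production (luciferase luminescence). Conditions: 0.1 nM enzyme, 0.5 mM PEP, 0.1 mM ADP, 1 h, RT; normalized against uninhibited and no-enzyme wells.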
Sm TGR block: blocks Schistosoma mansoni thioredoxin glutathione reductase. purified TGR, DTNB reduction, TNB absorbance 405 nm. 360,000 compounds, 3% hits. Q962Y6. Potency, µM (highest dose often 114 µM), most hits filed as inhibitors; also: nearly all actives have a fitted effect of over 60% in size
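First, TGR (20 nM dispensed) and NADPH were mixed with compound. Second, a 15 min room-temperature incubation followed. Third, further NADPH and then DTNB were added to start the reaction. Finally, TNB absorbance was monitored kinetically.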
RE007 growth inh: less growth of the S. pombe RE007 Vpr strain; S. pombe RE007 Vpr strain, BacTiter-Glo ATP luminescence, 24 h; Potency, µM (series often up to 92.2 µM), most hits filed as inhibitors; 360,000 compounds, 0.21% hits; AID 651644; active = well fitted falling curve with a large enough effect; inconclusive = small, poorly fitted or top-dose-only effect; inactive = no such curve, though single readings can be large or run the other way; also: nearly all actives have a fitted effect of over 50% in size
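Fission yeast RE007 carrying one integrated HIV-1 vpr copy, seeded at OD 0.01 in PMG+AL medium with 23 nL pinned compound. Grown 24 h at 30 degrees; viability read by BacTiter-Glo luminescence after 5 min.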
Of the large screens only hits and unclear results are named; the others gave an inactive call. A selection: hits, their analogues and other compounds. The true share with any hit is near 3%. Unless noted, calls follow the shape of the dose curve; as a rule, active = well fitted curve in the direction sought with a large enough effect; inconclusive = small, poorly fitted or top-dose-only effect, or another doubt; inactive = no such curve, though single readings can be large; an effect the other way counts as inactive or inconclusive.

Cc1ccc2c(c1)CC1(CN2C)C(=O)OC2(CCCCC2)OC1=O	LmPK inhibitor 14µM, Sm TGR block inconclusive
O=C1CC(N2CCOCC2)C(=O)N1CCN1C(=O)CC(N2CCOCC2)C1=O (stereo not drawn)	none
CCOC(=O)C1CCCN(Cc2cc(Br)c(OC)cc2OC)C1 (stereo not drawn)	none
O=C1C(=Cc2ccc(Br)o2)C(=O)c2ccccc21	Sm TGR block 11µM
Cc1nc([N+](=O)[O-])cn1CC(=O)c1ccc(F)cc1	none
COc1ccc(-c2nc3n(n2)C(c2ccccc2OC)C(C(=O)Nc2cccnc2)=C(C)N3)cc1 (stereo not drawn)	none (no result: LmPK inhibitor, RE007 growth inh)
COc1cc(C(C2=C(O)CC(C)(C)CC2=O)C2C(=O)CC(C)(C)CC2=O)cc(OC)c1OC (stereo not drawn)	Sm TGR block 16µM
COCCn1c(C)cc(O)c(C(c2ccccc2)N2CCN(c3ccccc3)CC2)c1=O (stereo not drawn)	Sm TGR block 4.5µM (no result: LmPK inhibitor, RE007 growth inh)
Cc1cc(SCc2sc(-c3ccc(C(F)(F)F)c(F)c3)nc2C)ccc1OCC(=O)O	none (no result: LmPK inhibitor, Sm TGR block, RE007 growth inh)
Cc1nc(C)c(C(=O)C2=C(O)C(=O)N(CCN(C)C)C2c2ccco2)s1 (stereo not drawn)	none
c1ccc(-c2nc3nc4ccccc4nc3n2CC2CCCO2)cc1 (stereo not drawn)	none
Cc1nc([N+](=O)[O-])c(Br)n1CC(=O)c1cccc([N+](=O)[O-])c1	Sm TGR block 2µM
COc1cccc(C2C(C(=O)c3cc4ccccc4o3)=C(O)C(=O)N2CCN2CCOCC2)c1 (stereo not drawn)	Sm TGR block 40µM
COc1cccc2oc(-c3ccco3)cc(=O)c12	Sm TGR block 7.9µM
CC(C)N1C(=O)CC(Nc2ccc(N3CCOCC3)cc2)C1=O (stereo not drawn)	Sm TGR block 35µM
Cc1nc([N+](=O)[O-])c(Br)n1CC(=O)c1ccc(F)cc1	Sm TGR block 3.2µM
COc1ccc(CCn2c(-c3ccco3)nc3nc4ccccc4nc32)cc1	Sm TGR block 50µM
COc1ccc(CN(C)C(=O)[C@H]2O[C@@H](n3ccc(=O)[nH]c3=O)[C@H](O)[C@@H]2O)cc1OC	none (no result: LmPK inhibitor, Sm TGR block)
COC(=O)c1c(NC(=O)CCl)sc(C(=O)N2CCOCC2)c1C	Sm TGR block 32µM
CCOC(=O)C1CCCN(Cc2cc(OC)c(O)c(OC)c2)C1 (stereo not drawn)	Sm TGR block 16µM
O=C(c1ccco1)C(O)c1ccco1 (stereo not drawn)	Sm TGR block 20µM (no result: RE007 growth inh)
COC(=O)c1nnn(CC(=O)Nc2cc(F)ccc2F)c1C(=O)OC	none (no result: LmPK inhibitor, RE007 growth inh)
CNCc1ccccc1Sc1cc(O)ccc1O	TbPYK inhibitor inconclusive, LmPK inhibitor inconclusive, Sm TGR block 3.5µM
CCOC(=O)c1cc2c(=O)n3ccccc3nc2n(Cc2ccco2)c1=NC(=O)c1ccccc1OC	Sm TGR block 5.6µM
CC(=O)N1CCC2(CC1)OC(=O)C(C)=C2C(=O)Nc1cc(C)ccc1C	none (no result: LmPK inhibitor, RE007 growth inh)
CC(=O)OCC1=C(C(=O)O)N2C(=O)C(NC(=O)Cn3nc(C(F)F)c(Cl)c3C)C2SC1 (stereo not drawn)	Sm TGR block 22µM
C=C/C=C/CC1=C(C)[C@@H](OC(=O)[C@@H]2[C@@H](/C=C(\C)C(=O)OC)C2(C)C)CC1=O (tested in a mixture with another compound)	none (no result: LmPK inhibitor, Sm TGR block, RE007 growth inh)
CN(C(=O)c1cc(-c2ccccc2O)on1)c1ccccc1	none (no result: LmPK inhibitor, RE007 growth inh)
C=C1N[C@]2(C(=O)COC(C)=O)[C@@H](C[C@H]3[C@@H]4CCC5=CC(=O)C=C[C@]5(C)[C@H]4[C@@H](O)C[C@@]32C)O1	none (no result: LmPK inhibitor, Sm TGR block, RE007 growth inh)
Cc1cc(NC(=S)Nc2ccc(C)c(Cl)c2)n[nH]1	Sm TGR block 7.1µM
NCc1ccccc1CC(=O)N[C@@H]1C(=O)N2C(C(=O)O)=C(CSc3nnnn3CC(=O)O)CS[C@@H]12	none (no result: LmPK inhibitor, Sm TGR block, RE007 growth inh)
COCCn1c(CN2CCN(C(c3ccccc3)c3ccccc3)CC2)nc2c1c(=O)n(C)c(=O)n2C	none
COc1cccc(-n2c(CN3CCN(Cc4ccccc4)CC3)nc3ccc([N+](=O)[O-])cc3c2=O)c1	none (no result: TbPYK inhibitor, RE007 growth inh)
Cc1cccc(N(C)C(=O)CCS(=O)(=O)c2ccc3c(c2)oc(=O)n3C)c1	Sm TGR block 40µM (no result: LmPK inhibitor, RE007 growth inh)
COc1ccc2oc(=O)cc(CN3CCN(C(=O)c4ccccc4)CC3)c2c1	none (no result: LmPK inhibitor, RE007 growth inh)
Cc1c(C)[n+](=O)c2c(n1[O-])C(Br)CCC2Br (stereo not drawn)	Sm TGR block 40µM
CCCNC(=O)C1=CC(c2ccc3c(c2)OCO3)=NS(=O)(=O)N1C	none (no result: LmPK inhibitor, RE007 growth inh)
O=C(CSc1nnc(COc2ccccc2F)n1-c1ccccc1)NCc1ccco1	Sm TGR block 40µM
COCC(C)OC(=O)/C(C#N)=C\c1coc2ccc(C)cc2c1=O (stereo not drawn)	TbPYK inhibitor inconclusive, Sm TGR block 18µM
Cc1nnc(SCC2=C(C(=O)O)N3C(=O)C(NC(=O)Cn4nc(C(F)F)c(Cl)c4C)C3SC2)s1 (stereo not drawn)	Sm TGR block 13µM
CCN(CC)C(=O)Cn1cc(C(=O)C(=O)NCc2ccco2)c2ccccc21	Sm TGR block 40µM
CC(=O)OCC1=C(C(=O)O)N2C(=O)[C@@H](NC(=O)Cc3cccs3)[C@H]2SC1	Sm TGR block inconclusive
CC1(C)CC(C#N)(N2CCOCC2)CCO1 (stereo not drawn)	Sm TGR block 13µM
O=C1c2cccnc2C(Nc2ccccc2)N1Cc1ccco1 (stereo not drawn)	Sm TGR block 25µM
COc1ccccc1C1C(C(=O)c2cc3ccccc3o2)=C(O)C(=O)N1CCN1CCOCC1 (stereo not drawn)	Sm TGR block 40µM
CC1(C)SC2C(NC(=O)C(c3ccccc3)S(=O)(=O)O)C(=O)N2C1C(=O)O (stereo not drawn)	none (no result: LmPK inhibitor, Sm TGR block, RE007 growth inh)
COc1ccc(-c2nc3c(c4c2C[C@H](c2ccccc2)OC4)CN(S(=O)(=O)c2ccc(C)cc2)CC3)c(C)c1	none (no result: TbPYK inhibitor, Sm TGR block, RE007 growth inh)
O=C(c1ccc(F)cc1)N1CCN(CCc2ccncc2)CC1	Sm TGR block 40µM (no result: LmPK inhibitor, RE007 growth inh)
CCc1c(C)n([O-])c2c([n+]1=O)CCC2	none
COc1cc(C(C2C(=O)CC(C)(C)CC2=O)C2C(=O)CC(C)(C)CC2=O)ccc1O	TbPYK inhibitor inconclusive, Sm TGR block inconclusive
CN(C)c1ccc(CN(CC2CCCO2)C(=O)COc2ccc(Cl)cc2)cc1 (stereo not drawn)	none (no result: LmPK inhibitor, RE007 growth inh)
COC(=O)c1ccc(C2C(C(=O)c3cc4ccccc4o3)=C(O)C(=O)N2CCN2CCOCC2)cc1 (stereo not drawn)	Sm TGR block inconclusive
O=C1CC(NNc2ccccc2)C(=O)N1c1ccc(N2CCCCC2)cc1 (stereo not drawn)	Sm TGR block 45µM
COc1ccc(C(=O)NC(=S)Nc2ccc(CN3CCOCC3)cc2)cc1	Sm TGR block 22µM
CCOC(=O)C1CCN(Cc2ccc(Cl)c(Cl)c2)CC1	none
COc1ccc(C(=O)NC(=S)Nc2ccc(CN3CCOCC3)cc2)cc1Br	Sm TGR block 14µM
CCN(CC)S(=O)(=O)c1ccc(C)c(N=C=S)c1	Sm TGR block 40µM
O=C1CC(Nc2ccc(N3CCOCC3)cc2)C(=O)N1C1CCCCC1 (stereo not drawn)	Sm TGR block 40µM
COc1cccc(N2CCN(C(=O)CCS(=O)(=O)c3ccc4c(c3)oc(=O)n4C)CC2)c1	Sm TGR block 25µM
Cc1nc(C)c(C(=O)C2=C(O)C(=O)N(CCN3CCOCC3)C2c2ccco2)s1 (stereo not drawn)	TbPYK inhibitor inconclusive, Sm TGR block 28µM
CCCCCCCCCCCCCCCC(=O)O[C@@H]1CC(C)=C(\C=C/C(C)=C\C=C/C(C)=C\C=C\C=C(C)\C=C\C=C(C)\C=C\C2=C(C)C[C@@H](OC(=O)CCCCCCCCCCCCCCC)CC2(C)C)C(C)(C)C1	none (no result: LmPK inhibitor, Sm TGR block, RE007 growth inh)
